# An excerpt weighted towards active compounds, which were near 1.5% of everything screened.
# IDE cell activ = activators of human insulin-degrading enzyme in cells. P14735. HEK cells, FAbeta-B cleavage, fluorescence polarization; 0% vehicle, 100% cell-free pure enzyme wells. activation, % at 5.96 µM. 340,000 tested, 0.073% active;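 active means activation above the mean of all tested compounds plus 3 SD, set per screening campaign, cut at about 17% in these data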
# MEX-5 binding = C. elegans MEX-5 TCR-2 RNA binding activity; MEX-5/FITC-TCR2 RNA binding, fluorescence polarization; hits give low values; activity score (negative = inhibition of binding), % at 10 µM; 300,000 tested, 0.38% active;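 active means inhibition past about -25% in most replicates, and total fluorescence under double the plate's negative control median, limit read from the data; inconclusive means replicates evenly split on the limit, or fluorescence at least double controls; inactive means too little inhibition in most replicates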
# Bcl-xL primary = Bcl-xL (human) inhibition; 320,000 tested, 0.7% active; GST-Bcl-xL / FITC-Bim BH3 peptide fluorescence polarization; inhibition, % at 10.9 µM;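 active means inhibition above the mean of all tested compounds plus 3 SD, cutoff set per campaign, cut at about 30% in these data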;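 further: inhibitors lower millipolarization by displacing the labeled peptide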
# Target sequence (Q07817 whole entry, looked up): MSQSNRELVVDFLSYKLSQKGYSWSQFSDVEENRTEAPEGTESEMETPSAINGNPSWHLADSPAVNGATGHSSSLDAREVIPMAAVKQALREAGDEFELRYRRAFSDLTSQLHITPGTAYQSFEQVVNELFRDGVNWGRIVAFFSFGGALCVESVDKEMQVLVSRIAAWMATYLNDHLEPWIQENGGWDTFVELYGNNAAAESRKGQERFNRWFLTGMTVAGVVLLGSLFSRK
# MCL1 BIM primary = inhibitors of human MCL1 binding to BIM-BH3 peptide | Q07820 | GST-MCL1 / FITC-Bim-BH3 fluorescence polarization | inhibition, % at 10.9 µM | 320,000 tested, 0.68% active | AID 2057;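 active means inhibition above the mean inhibition of all tested compounds plus 3 SD, set per campaign, cut at about 40% in these data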;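 further: higher means more loss of mP so more displacement of Bim peptide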
# Target sequence (Q07820 whole entry, looked up): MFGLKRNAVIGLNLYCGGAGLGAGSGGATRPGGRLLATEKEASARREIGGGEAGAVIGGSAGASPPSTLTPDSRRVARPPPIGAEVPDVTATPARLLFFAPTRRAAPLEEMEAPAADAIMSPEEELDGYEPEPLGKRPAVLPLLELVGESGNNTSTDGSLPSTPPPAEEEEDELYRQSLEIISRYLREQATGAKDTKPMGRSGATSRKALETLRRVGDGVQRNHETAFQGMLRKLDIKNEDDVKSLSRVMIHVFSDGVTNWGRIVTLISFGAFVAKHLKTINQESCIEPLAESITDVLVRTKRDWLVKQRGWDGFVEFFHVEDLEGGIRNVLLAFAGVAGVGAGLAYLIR
# IDE cell inh = inhibitors of human insulin-degrading enzyme in cells. inhibition, % at 5.59 µM. HEK cells, FAbetaB cleavage, fluorescence polarization. 320,000 tested, 0.41% active;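 active means percent inhibition above the average of all tested compounds plus 3 SD, set per screening campaign, cut at about 16% in these data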;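 further: IDE supplied by intact live HEK cells; FP after avidin binding of uncleaved biotin substrate so inhibition keeps polarization high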
# GLD-1 RNA inh = GLD-1-TGE RNA interaction inhibition (C. elegans). purified GLD-1 + fluorescein TGE RNA, fluorescence polarization. inhibition, % at 5.96 µM. 320,000 tested, 0.44% active. AID 2280;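 active means percent inhibition above a per-plate cutoff, the plate mean of test compounds plus 3 SD, cut at about 30% in these data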
# A number is an active result; i = inactive; ? = inconclusive; nt = no result given.
SMILES,IDE cell activ,MEX-5 binding,Bcl-xL primary,MCL1 BIM primary,IDE cell inh,GLD-1 RNA inh
COc1cccc(C2=CC(c3ccc(N(C)C)cc3)n3ncnc3N2)c1 (stereo not given),nt,i,i,i,18.2,i
CN1CCc2c(sc(NC(=O)c3ccc4ccccc4c3)c2C(N)=O)C1,i,-92,i,i,i,i
COc1ccc(C2C=C(c3ccc(C)cc3)Nc3ncnn32)cc1 (stereo not given),i,i,nt,nt,nt,nt
Cc1nn(C)c(N)c1[N+](=O)[O-],i,i,i,i,i,i
CSCC(C)N1CCC(n2nccc2NC(=O)CCc2ccccc2)CC1 (stereo not given),i,i,nt,nt,nt,nt
FC(F)c1nc2ccccc2[nH]1,i,i,i,i,i,i
CCOC(=O)N1CCN(C2=C(NS(=O)(=O)c3ccc(C)cc3)C(=O)c3ccccc3C2=O)CC1,i,i,i,i,i,i
COc1ccccc1N1CCN(C(=O)CCC(=O)N2CCN(c3ccccc3OC)CC2)CC1,i,i,i,i,i,i
O=C(COc1ccc(S(=O)(=O)N2CCCCC2)cc1)N1CCCC1,i,i,i,i,i,i
CCCCCCSc1cc(-c2nc3cnccn3c2NCCCC)ccc1OC,19.8,nt,nt,nt,i,i
COc1ccccc1C(=O)n1nc(-c2ccco2)nc1SC,i,nt,i,i,i,i
O=C1C(Cl)=C(Nc2ccccc2O)C(=O)N1c1ccccc1,i,-31,i,i,i,i
Nc1nc2nonc2nc1N1CCCCC1,i,i,34.2,i,i,i
COc1cc2c3nnc(-c4ccccc4)c-3cn(Cc3ccccc3F)c2cc1OC,nt,-59,i,i,i,i
O=C(Cn1nc(Cc2ccncc2)c2ccccc2c1=O)Nc1cccnc1Cl,i,i,i,i,i,i
Cc1cccc[n+]1C1C(c2ccccc2)C(C#N)=C(C(=C=[N-])C#N)NC1(O)C1CC1 (stereo not given),i,i,44,i,i,i
Cc1cc(NC(=O)c2cncc(Br)c2)ccc1NC(=O)c1cc2ccccc2o1,18,i,i,i,i,i
CC(=O)Nc1sc2c(c1C#N)CCN(Cc1ccccc1)C2,i,i,i,i,i,i
COCCCNC(=O)CNC(=O)c1nn(-c2ccc(OC)c(Cl)c2)c(=O)c2ccccc12,i,i,i,i,i,i
Oc1ccc(-c2cnns2)c(O)c1,i,-61.4,i,i,i,i
COc1ccc(Cn2c(SCc3ccccc3C)nc3cc(OC)c(OC)cc3c2=N)cc1,22.1,i,i,i,i,i
COC(=O)CCC(=O)OC1(C)C(=O)C2=CN(C(CO)CO)C(c3ccc(OC)cc3)=CC2=C(Br)C1=O (stereo not given),nt,i,38.2,39.9,i,i
CCn1c(=O)c(-c2cc(=O)[nH][nH]2)c(O)c2ccccc21,i,i,i,i,i,i
COc1ccc(OC)c(C2C3CN(C(C)C)CC=C3C(C#N)=C(N)C2(C#N)C#N)c1 (stereo not given),i,-38.3,87.2,95.6,i,52.1
O=C1CSC(=S)N1/N=C/c1cc(Br)c(O)c(Br)c1,i,-33,i,i,133,i
SMILES,IDE cell activ,MEX-5 binding,Bcl-xL primary,MCL1 BIM primary,IDE cell inh,GLD-1 RNA inh
O=c1cc(-c2ccccc2)oc2cc(O)ccc12,i,nt,nt,nt,nt,nt
CN1CCc2c(sc(/N=C/c3ccco3)c2C(N)=O)C1,i,i,46,46,i,i
Cc1ccc(Cl)c2c(N=Nc3ccccc3)c(O)[nH]c12,i,-43,nt,nt,nt,nt
O=C(NNc1nc2c(F)cccc2s1)c1cc(=O)c2ccccc2o1,i,i,i,i,i,i
O=C(OCC(=O)N1CCc2ccccc2C1)c1cccnc1Cl,i,i,i,i,i,i
O=C(/C=C/c1ccco1)NC(=S)NNC(=O)c1ccco1,i,-26,i,i,i,i
COc1ccc(OC)c(N=Cc2c(O)c3ccccc3oc2=O)c1,i,-29,i,i,i,i
CCOC(=O)C1CCN(C(=O)CCC(=O)NNc2nc3ccccc3c3nc(C)nn23)CC1,i,-48.0,i,i,i,i
Cc1nc(Cc2nnc(SC(C)C(=O)N3c4ccccc4NC(=O)C3(C)C)o2)cs1 (stereo not given),20.2,nt,i,i,i,i
CCc1ccccc1N(CC(=O)NC(C)(C)C)C(=O)CCC(=O)Nc1ccccn1,i,i,i,i,i,i
CCNC1=C(Cl)C(=O)c2ccccc2C1=O,i,i,i,i,i,i
Cc1ccc(/C=C2\Oc3c(ccc(O)c3CN3CCN(CCO)CC3)C2=O)cc1,i,-31.5,47.7,i,i,i
O=C(CSc1ccc(F)cc1)NC1CCCCC1,i,i,i,i,i,i
CCCc1nnc(NC(=O)C2CC(=O)N(C3CCCC3)C2)s1 (stereo not given),i,i,i,i,i,i
Cc1cc(C)c(C(=O)COC(=O)Cn2c(C)csc2=O)cc1C,i,i,i,i,i,i
O=C(NCCS(=O)(=O)NCc1ccccc1Cl)c1ccccc1,i,i,i,i,i,i
CSc1nsc(/C=C/Nc2ccc(F)cc2)c1C#N,i,i,i,i,i,i
CN1C(=O)/C(=C/c2cn(CC(=O)N3CCCCC3)c3ccccc23)c2ccccc21,nt,-26.6,i,i,i,i
COC/C=C/C1=CC2=CC(=O)C(C)(OC(=O)c3cnc4ccccc4n3)C(=O)C2=CN1c1ccc(CO)cc1 (stereo not given),nt,i,i,91,i,i
O=C(NN=Cc1c(O)ccc2ccccc12)c1ccncc1,i,nt,nt,nt,nt,nt
NC(=O)c1c(N)sc2c1CCC2,i,nt,nt,nt,nt,nt
O=C1CCCN1CCCNc1nc2c(S(=O)(=O)c3ccccc3)nnn2c2ccc(Cl)cc12,i,i,i,i,i,i
CC(C)c1ccc(/C=C2\Oc3c(ccc(O)c3CN3CCN(C)CC3)C2=O)cc1,i,i,41.2,i,i,i
c1ccc(C2=NN(c3ccccc3)CC2)cc1,i,i,i,i,i,i
COc1cccc(-c2ccc(SCC(=O)NC3CCCCC3)nn2)c1,i,i,i,i,i,i
O=C(Nc1ccc(-n2cnnn2)cc1)c1cc(S(=O)(=O)N2CCCC2)ccc1Cl,i,nt,nt,nt,nt,nt
Cc1ccc(-c2nnn(CC(=O)NC(=O)NC3CCCCC3)n2)cc1,i,nt,nt,nt,nt,nt
CCCCCCc1cc2cc(S(=O)(=O)c3ccc(F)c(Cl)c3)c(=O)oc2cc1O,i,i,i,i,i,97
CCc1ccc(N=C2NC(=O)/C(=C/c3cc(Br)c(OCC(=O)O)c(OC)c3)S2)cc1,i,i,i,i,i,i
CC(=O)C1=C(C)OC(N)=C(C#N)C1c1ccncc1 (stereo not given),i,i,30.3,41.5,i,i

# Bioassay records as filed in PubChem BioAssay.
